Bioassay records from PubChem BioAssay.
Only some compounds are listed: those with a hit (about 19% of all), similar ones and a draw of the others.
HT1080 IDH1KD tx: kills HT-1080 cells with IDH1 knockdown; Potency, µM (doses to about 46.1 µM), for inactives: top-dose activity, negative = toxicity, usual class: cytotoxic; HT-1080 IDH1 knockdown viability, ATP luminescence, 48 h; 2% of 360,000 active;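 further: 0% = DMSO wells and -100% = cell-free medium wells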
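Assay cells: HT-1080 with IDH1 knockdown, 750 per well, RPMI/5% FBS. Exposure: 48 h at 37 °C following 2 h pre-incubation. Read: CellTiter-Glo luminescence; fitted concentration-response, curve class assigned.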
HT1080-NT tox: kills 2HG-producing HT-1080-NT fibrosarcoma cells; HT-1080-NT fibrosarcoma viability, CellTiter-Glo ATP luminescence, 48 h; Potency, µM (titrated, usually from 46.1 µM), for the others: at the top dose activity, negative = less viability, actives largely listed as cytotoxic; 1.6% of 360,000 active; AID 686970;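 further: NT is the 2HG producing partner of a matched IDH1 knockdown line; 0% = DMSO-treated cells and -100% = media-only wells without cells; nearly all actives have a fitted effect of over 55% in size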
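Fibrosarcoma NT cells, 750 per well in 5% FBS RPMI, were exposed to compound for 48 hours. Viability: CellTiter-Glo luminescence.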
KB-V1 MDR tox: KB-V1 MDR subline cytotoxicity. KB-V1 MDR cells viability, CellTiter-Glo, 72 h. Potency, µM (titrated, usually from 46.1 µM), actives largely listed as cytotoxic. 3.4% of 400,000 active. AID 1347076; further: nearly all actives have a fitted effect of over 60% in size
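Drug-selected KB-V1 cells, grown in DMEM lacking phenol red with 10% FBS, receive compound titrations; after three days at 37 degrees C, surviving cell ATP is quantified by CellTiter-Glo luminescence and responses normalized and curve-fitted.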
KB-3-1 cytotox: kills parental KB-3-1 adenocarcinoma cells | KB-3-1 viability, CellTiter-Glo ATP luminescence, 72 h | Potency, µM (top dose mostly 46.1 µM), usual class: cytotoxic | 1.4% of 400,000 active | AID 1347075; further: nearly all actives have a fitted effect of over 60% in size
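Cells are dispensed, compounds pinned in, plates held at 37 °C for 72 h, then CellTiter-Glo is added and luminescence read after 10 minutes. Cell line: parental KB-3-1 in phenol-red-free DMEM, 10% FBS.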
TDP1 cell noCPT: qHTS for Inhibitors of human tyrosyl-DNA phosphodiesterase 1 (TDP1): qHTS in cells in absence of CPT | DT40 Tdp1-/- hTDP1 cells, no CPT, ATP luminescence, 48 h | Potency, µM (top dose mostly 46.2 µM), for inactives: top-dose activity change, negative = growth inhibition, actives largely listed as inhibitors | 15% of 420,000 active | AID 686978, 2013; further: nearly all actives have a fitted effect of over 55% in size
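Luminescent ATP content (CellTiter-Glo) served as the growth readout. Knockout chicken DT40 cells expressing human TDP1 were exposed to compounds without camptothecin for a minimum 48 hr at 37 °C.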
TDP1 cell CPT: DT40-hTDP1 cell growth loss with CPT; chicken DT40 Tdp1-/-;hTDP1 cells + 20 nM CPT, ATP luminescence, 48 h; Potency, µM (doses to about 46.2 µM), without a hit: at the top dose activity change, negative = growth inhibition, hits mostly inhibitors; 12% of 420,000 active; further: nearly all actives have a fitted effect of over 55% in size
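Chicken DT40 Tdp1-/- cells complemented with human TDP1, 400 cells/well, exposed to compounds plus 20 nM camptothecin for at least 48 h at 37 C; viability read as ATP content by CellTiter-Glo luminescence.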
The depositor's hits bear a star. The call rests on the fitted dose curve; in most records, active means well fitted curve in the direction sought with a large enough effect; inconclusive means small, poorly fitted or top-dose-only effect, or another doubt; inactive means no such curve, though single readings can be large; an effect the other way counts as inactive or inconclusive. Unless noted, on the % scale 0 is the no-effect control and ±100 the full control effect; potency means the concentration at half of the fitted maximal effect.

O=[N+]([O-])c1ccc(Cc2cncc(O)c2)cc1 was read as HT1080 IDH1KD tx 5%, HT1080-NT tox 8%, KB-V1 MDR tox inactive, KB-3-1 cytotox inactive, TDP1 cell noCPT inconclusive and TDP1 cell CPT 0%.
Screening CCN(CC)S(=O)(=O)c1ccc2c(c1)c(=O)c(C(=O)NCc1ccccc1Cl)cn2C returned KB-V1 MDR tox inactive, KB-3-1 cytotox inactive, TDP1 cell noCPT 7.3µM* and TDP1 cell CPT 9.2µM*.
Cc1sc2nc(CSCC(=O)N(C)CC(=O)Nc3ccc(F)cc3)[nH]c(=O)c2c1C was read as HT1080 IDH1KD tx -4%, HT1080-NT tox -8%, KB-V1 MDR tox inactive, KB-3-1 cytotox inactive, TDP1 cell noCPT inconclusive and TDP1 cell CPT -29%.
`O=C1Nc2cc(C(=O)N3CCOCC3)ccc2S/C1=C/c1ccccc1F` gave HT1080 IDH1KD tx 1%, HT1080-NT tox 7%, KB-V1 MDR tox inactive, KB-3-1 cytotox inactive, TDP1 cell noCPT inconclusive and TDP1 cell CPT 16µM*.
For O=C(C1CCCCN1S(=O)(=O)c1ccc(F)cc1)N1CCN(c2ccccc2F)CC1 (stereo not drawn) the results were HT1080 IDH1KD tx 1%, HT1080-NT tox 8%, KB-V1 MDR tox inconclusive, KB-3-1 cytotox inactive, TDP1 cell noCPT inconclusive and TDP1 cell CPT -26%.
`COc1ccc(-c2cc(C(F)F)n3ncc(C(=O)Nc4cc(C)on4)c3n2)cc1` gave HT1080 IDH1KD tx 10%, HT1080-NT tox 7%, KB-V1 MDR tox inactive, KB-3-1 cytotox inactive, TDP1 cell noCPT -25% and TDP1 cell CPT 22%.
O=C(Nc1nc(-c2ccc(F)cc2)cs1)C1CCN(C(=O)c2ccc(F)cc2)CC1 was read as HT1080 IDH1KD tx -28%, HT1080-NT tox inconclusive, KB-V1 MDR tox inconclusive, KB-3-1 cytotox inconclusive, TDP1 cell noCPT 5.8µM* and TDP1 cell CPT 6.5µM*.
Screening COc1ccc(-c2cc(C(F)(F)F)n3nc(C(=O)N4CCCCC4)cc3n2)cc1OC returned HT1080 IDH1KD tx -6%, HT1080-NT tox 1%, KB-V1 MDR tox 10µM*, KB-3-1 cytotox inconclusive, TDP1 cell noCPT 18µM* and TDP1 cell CPT 18µM*.
`Cc1ccccc1NNC(=O)C(=O)NNc1ccccc1C` gave HT1080 IDH1KD tx 18µM*, HT1080-NT tox -7%, KB-V1 MDR tox inactive, KB-3-1 cytotox inconclusive, TDP1 cell noCPT -16% and TDP1 cell CPT -2%.
COc1cc(OC)cc(-c2nnc(NC(=O)CCS(=O)(=O)c3ccc(F)cc3)o2)c1 was read as HT1080 IDH1KD tx -3%, HT1080-NT tox -6%, KB-V1 MDR tox inactive, KB-3-1 cytotox inactive, TDP1 cell noCPT inconclusive and TDP1 cell CPT inconclusive.
`CC(=O)c1c(C)[nH]c(C(=O)COC(=O)COc2ccccc2)c1C` gave HT1080 IDH1KD tx 8%, HT1080-NT tox 10%, KB-V1 MDR tox inactive, KB-3-1 cytotox inactive, TDP1 cell noCPT -11% and TDP1 cell CPT -19%.
For COCCNC(=O)c1ccc2c3n(nc2c1)-c1ccc(Cl)cc1CO3 the results were HT1080 IDH1KD tx 27%, HT1080-NT tox 25%, KB-V1 MDR tox inactive, KB-3-1 cytotox inactive, TDP1 cell noCPT 21µM* and TDP1 cell CPT inconclusive.
COc1ccc2[nH]c3c(c(=O)c2c1)CCCC3 was read as HT1080 IDH1KD tx 9%, HT1080-NT tox inconclusive, KB-V1 MDR tox inactive, KB-3-1 cytotox inactive, TDP1 cell noCPT -27% and TDP1 cell CPT inconclusive.
COc1ccc(-c2cc(C)no2)cc1S(=O)(=O)NC(C)C was read as KB-V1 MDR tox inactive, KB-3-1 cytotox inactive, TDP1 cell noCPT -4% and TDP1 cell CPT -6%.
For O=C(NCCc1c[nH]c2ccc(Cl)cc12)c1cccnc1 the results were HT1080 IDH1KD tx -6%, HT1080-NT tox -24%, KB-V1 MDR tox inconclusive, KB-3-1 cytotox inactive, TDP1 cell noCPT 21µM* and TDP1 cell CPT inconclusive.
NC(=O)C1CCN(c2ccc(C(F)(F)F)cn2)CC1 was read as HT1080 IDH1KD tx 13%, HT1080-NT tox inconclusive, KB-V1 MDR tox inactive, KB-3-1 cytotox inactive, TDP1 cell noCPT -5% and TDP1 cell CPT 7%.
For CCOc1ccccc1C(=O)Nc1ccc(NC(=O)c2ccccc2)cc1 the results were HT1080 IDH1KD tx 14%, HT1080-NT tox 8%, KB-V1 MDR tox inactive, KB-3-1 cytotox inactive, TDP1 cell noCPT -9% and TDP1 cell CPT -12%.
For CC(=O)N1CCC2(CC1)OC(=O)C(C)=C2C(=O)NCc1cccc(Cl)c1 the results were KB-V1 MDR tox inactive, KB-3-1 cytotox inactive, TDP1 cell noCPT -9% and TDP1 cell CPT -15%.
For CC(/C=N/NC(=O)c1cc(-c2ccc(C)s2)[nH]n1)=C\c1ccccc1 the results were HT1080 IDH1KD tx 7.3µM*, HT1080-NT tox 5.2µM*, KB-V1 MDR tox inconclusive, KB-3-1 cytotox 21µM*, TDP1 cell noCPT 2.6µM* and TDP1 cell CPT 8.2µM*.
COc1ccc(C(=O)NCC(c2ccc(Cl)cc2)N2CCCCC2)cc1 (stereo not drawn) was read as KB-V1 MDR tox inactive, KB-3-1 cytotox inactive, TDP1 cell noCPT 12µM* and TDP1 cell CPT 15µM*.
Cc1ccc(O)c2ncccc12 was read as TDP1 cell noCPT 4.7µM* and TDP1 cell CPT inconclusive.
Screening O=C(c1nn(Cc2ccccc2)c(=O)c2ccccc12)N1CCN(c2ccccn2)CC1 returned HT1080 IDH1KD tx -12%, HT1080-NT tox -11%, KB-V1 MDR tox 2.3µM*, KB-3-1 cytotox inactive, TDP1 cell noCPT inconclusive and TDP1 cell CPT -2%.
Screening Cc1cc(C)c(S(=O)(=O)N2CCN=C2c2ccccc2)c(C)c1 returned HT1080 IDH1KD tx 1%, HT1080-NT tox -3%, KB-V1 MDR tox inactive, KB-3-1 cytotox inactive, TDP1 cell noCPT 16µM* and TDP1 cell CPT inconclusive.
CN(CC(=O)Nc1cccc(F)c1)C(=O)c1ccc(OCc2ccccc2)cc1 was read as HT1080 IDH1KD tx -10%, HT1080-NT tox -6%, KB-V1 MDR tox inactive, KB-3-1 cytotox inactive, TDP1 cell noCPT inconclusive and TDP1 cell CPT -28%.
